Reference: the supplement of paper PMC13380429

Test system: Vero E6 infected with SARS-CoV-2
Assay: inhibition of SARS-CoV-2 cytopathic effect; higher = more antiviral protection, active = above 15
Conditions: 48 h

Measured: inhibition of SARS-CoV-2 cytopathic effect

O=C(O)c1ccc(NC(=O)[C@H](Cc2ccc(O)cc2)NC(=O)c2ccccc2)cc1 [bentiromide]
inactive: 1 nM -1.4% | 8.33 nM 0.94% | 100 nM -1.51% | 833.33 nM -0.68% | 10000 nM 0.39%

C/C=C/C[C@@H](C)C(=O)[C@H]1C(=O)N[C@@H](C(C)C)C(=O)N(C)CC(=O)N(C)[C@@H](CC(C)C)C(=O)N[C@@H](C(C)C)C(=O)N(C)[C@@H](CC(C)C)C(=O)N[C@@H](C)C(=O)N[C@H](C)C(=O)N(C)[C@@H](CC(C)C)C(=O)N(C)[C@@H](CC(C)C)C(=O)N(C)[C@@H](C(C)C)C(=O)N1C [valspodar]
inactive: 1 nM -5.19% | 8.33 nM -0.88% | 100 nM -1.83% | 833.33 nM 0.22% | 10000 nM 8.33%

C[C@]12C=CC(=O)C=C1CC[C@@H]1[C@@H]2[C@@H](O)C[C@@]2(C)[C@H]1CC[C@]2(O)C(=O)COC(=O)CCC(=O)O [prednisolone-hemisuccinate]
inactive: 1 nM -1.49% | 8.33 nM 0.74% | 100 nM 3.44% | 833.33 nM 3.76% | 10000 nM 1.85%

C[C@H](Cc1ccc2c(c1)OC(C(=O)O)(C(=O)O)O2)NC[C@H](O)c1cccc(Cl)c1
inactive: 1 nM 0.95% | 8.33 nM 3.71% | 100 nM -1.72% | 833.33 nM -1.35% | 10000 nM 2.18%

COCCOc1ccc(N2CCN(CCn3ncc4c3nc(N)n3nc(-c5ccco5)nc43)CC2)cc1 [preladenant]
inactive: 1 nM 1.43% | 8.33 nM 0.62% | 100 nM 3.21% | 833.33 nM 0.67% | 10000 nM 2.45%
